Screening data (PubChem BioAssay)
Hits are enriched below; roughly 13% of the tested compounds scored in any of these assays.
Pf growth 96h = P. falciparum growth inhibition at 96 hours | P. falciparum luciferase reporter growth, 96 h | Potency, µM (highest dose often 28.7 µM), hits mostly inhibitors | actives 6.9% (n = 320,000)
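P. falciparum expressing integrated firefly luciferase, in erythrocytes at 2% hematocrit, 0.05% parasitemia, incubated with compounds 96 h at 37 C, 5% CO2. Growth inhibition read as loss of luminescence; two-generation exposure targets delayed-death apicoplast inhibitors.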
HCV inh = blocks hepatitis C virus; Huh7.5.1 HCVcc-Cre infection, luciferase reporter, 44 h; Potency, µM (series often up to 41.8 µM), hits mostly inhibitors; actives 3.4% (n = 340,000); AID 651820
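1,000 cells/well; 4 h culture; + compound; + HCVcc-Cre (~0.5 moi); 44 h; luciferase substrate, RT 15 min; read 15 sec.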
Pf growth 48h = P. falciparum growth inhibition at 48 hours (one generation); P. falciparum luciferase growth in erythrocytes, 48 h; Potency, µM (highest dose often 28.7 µM), hits mostly inhibitors; actives 5.9% (n = 310,000); AID 504832
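Here the parasites carry a stable luciferase gene and grow inside erythrocytes in Albumax-based RPMI medium with compound for one erythrocytic cycle. Activity is scored as loss of luminescent signal.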
HCMV antiviral = human cytomegalovirus inhibition. HFF cells, HCMV-luciferase reporter, 72 h; stronger effect = lower value. activity change, negative = inhibition, % at 57.5 µM. actives 4.5% (n = 410,000). AID 1259415; in the data active = activity change below about -60%; inconclusive = no clear call, values can overlap the other calls; inactive = above about -39%
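Inhibition of viral replication was scored as loss of reporter luminescence in HFFs infected with HCMV-luciferase (MOI 1 PFU/cell) for 72 h; compounds tested at 2 doses, normalized to buffer and Salinomycin controls.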
Large screens that a line does not name were inactive; ! = not active in a repeat. Unless noted, calls follow the shape of the dose curve; as a rule, active = well fitted inhibition curve with a large enough effect; inconclusive = small, poorly fitted or top-dose-only effect, or another doubt; inactive = no such curve, though single readings can be large or run the other way.

Cc1cc(C)c(S(=O)(=O)NCC(c2ccco2)N2CCN(c3ccccc3)CC2)c(C)c1 (centres undefined)	none (no result: Pf growth 96h, HCV inh, Pf growth 48h)
COC(=O)c1c(-c2cccs2)csc1NC(=O)c1cc(OC)cc(OC)c1	none (no result: Pf growth 96h, HCV inh, Pf growth 48h)
CCN(C(=O)C1CCN(S(=O)(=O)c2c(C)noc2/C=C/c2ccc(C)cc2)CC1)c1cccc(C)c1	none (no result: Pf growth 96h, HCV inh, Pf growth 48h)
CC1(C)Cc2c(c(-c3ccco3)nc3sc4c(NCCN5CCOCC5)ncnc4c23)CO1	Pf growth 96h inconclusive, HCV inh inconclusive, Pf growth 48h 8.28µM
O=C(c1cc([N+](=O)[O-])ccc1N1CCOCC1)N1CCN(c2ccccc2)CC1	HCMV antiviral -87.4 (no result: HCV inh)
O=C(Nc1ccc(NC(=O)c2ccco2)nc1)c1cccnc1	none
COC(=O)C1CCN(c2nc3ccccc3nc2C(C#N)C(=O)NCCc2ccccc2)CC1 (centres undefined)	Pf growth 96h 14.7µM
Cc1ccc2c(Cl)cc(Cl)c(OCC(=O)Nc3cc(C)on3)c2n1	none (no result: HCV inh, HCMV antiviral)
Cc1noc(C)c1NC(=O)N(C)C[C@H]1Oc2c(NC(=O)C3CCCCC3)cccc2C(=O)N([C@H](C)CO)C[C@@H]1C	HCV inh 3.98µM (no result: Pf growth 96h, Pf growth 48h)
Cc1cccc(/C=C2\Sc3ccc(C(=O)NCC4CCCO4)cc3N(C)C2=O)c1 (centres undefined)	Pf growth 96h inconclusive, HCV inh inconclusive, Pf growth 48h inconclusive
C/C(=N\NC(=O)c1ccccc1F)c1cccc(NC(=O)c2ccc(C)cc2)c1	Pf growth 96h 5.2µM, HCV inh inconclusive
Cc1ccc(C(=O)C(C)N(C(=O)c2ccc(Cl)cc2Cl)N2C(=O)CCCC2=O)cc1 (centres undefined)	Pf growth 96h 12µM
CC(=O)c1ccc(N2CCN(c3ncnc4c3cnn4-c3cc(Cl)ccc3C)CC2)cc1	none (no result: Pf growth 96h, HCV inh, Pf growth 48h)
COc1ccc(OC)c(-n2c(SCC(C)=O)nnc2-c2cccc(S(=O)(=O)N(C)C)c2)c1	Pf growth 96h 12µM (no result: Pf growth 48h)
O=C(COC(=O)C1(c2ccc(F)cc2)CCCC1)N1CCN(C(=O)c2ccco2)CC1	Pf growth 96h inconclusive, HCV inh inconclusive, Pf growth 48h inconclusive, HCMV antiviral -106.2
CCc1c(C)nc2ncnn2c1Nc1ccc(C)cc1	Pf growth 96h inconclusive
O=C(N/C(=C/c1ccc(F)cc1)C(=O)N1CCOCC1)c1ccccc1	none
O=C(OCc1ccc(F)cc1)c1cc(S(=O)(=O)N2CCCCC2)ccc1N1CCOCC1	Pf growth 96h inconclusive, HCV inh inconclusive
O=C(Nc1ccc(OC(F)(F)F)cc1)N1CCN(c2ccnc3cc(Cl)ccc23)CC1	Pf growth 96h inconclusive, HCV inh 11µM, Pf growth 48h inconclusive, HCMV antiviral -85
CCN(CCNC(=O)C1CCN(S(=O)(=O)c2cccc3cccnc23)CC1)c1ccccc1	HCV inh inconclusive, Pf growth 48h 6.6µM
CCOC(=O)N1CCC(NC(=O)c2ccc3c(c2)N(Cc2ccc(Cl)cc2)C(=O)c2ccccc2S3=O)CC1 (centres undefined)	HCMV antiviral -82.0 (no result: Pf growth 96h, HCV inh, Pf growth 48h)
O=C(Nc1ccccc1)N(Cc1cccs1)c1ccc(F)cc1	none (no result: Pf growth 96h, HCV inh, Pf growth 48h)
O=C(/C=C/c1ccc2c(c1)OCO2)c1c(O)n(CCc2ccccc2)c(=O)[nH]c1=O	Pf growth 96h inconclusive, Pf growth 48h inconclusive, HCMV antiviral -84.5
CCCOc1ccc(C2C(=O)N(C3CCCCCC3)CC(=O)N2CCC2=CCCCC2)cc1OC (centres undefined)	none (no result: Pf growth 96h, HCV inh, Pf growth 48h)
Brc1ccc2c(c1)-n1c(nc3ccccc31)CN2	none (no result: Pf growth 96h, HCV inh, Pf growth 48h)
CCN(CC)c1cccc(OCC(=O)N2c3ccccc3CC2C)c1 (centres undefined)	Pf growth 96h inconclusive, HCV inh inconclusive, Pf growth 48h 9.28µM, HCMV antiviral -76.9
COC(=O)c1c(NC(=O)c2c(OC)cccc2OC)sc2c1C(C(=O)OC)CC2 (centres undefined)	HCV inh inconclusive, Pf growth 48h inconclusive, HCMV antiviral -65
Cc1cc(N2CCN(C(=O)c3ccco3)CC2)n2nc(C)c(-c3ccc(Cl)cc3)c2n1	Pf growth 96h 4.15µM (no result: HCV inh, HCMV antiviral)
Cc1ccc(NC(=O)c2cc3c(=O)n(Cc4ccco4)ccc3nc2C)cc1C	none (no result: Pf growth 96h, HCV inh, Pf growth 48h)
CCC[C@H]1[C@H](N(C)Cc2ccccc2)CC[C@@]23CCCN2C(=O)CCC[C@@H]13	none (no result: Pf growth 96h, HCV inh, Pf growth 48h)
Cc1ccc(-c2nc3c(c(=O)[nH]c(=O)n3CC(C)C)n2CC(C)C)cc1[N+](=O)[O-]	Pf growth 96h inconclusive, HCV inh inconclusive, Pf growth 48h inconclusive, HCMV antiviral -62
O=C(COc1ccc(F)cc1)OCc1cc(=O)n2nc(C3CC3)sc2n1	none (no result: Pf growth 96h, HCV inh, Pf growth 48h)
COc1ccc(N(CC(=O)NC2CC3CCC2C3)S(=O)(=O)c2ccc(C)cc2)cc1OC (centres undefined)	Pf growth 48h inconclusive
CC(C)C(=O)Nc1nc(-c2ccc3c(c2)CCN3C(=O)C2CC2)cs1	HCV inh inconclusive
CC(C)(Oc1ccc(Cl)cc1)C(=O)Nc1ccc(-c2nc3ncccc3o2)cc1	none (no result: Pf growth 96h, HCV inh, Pf growth 48h)
C[C@@H]1C(NC(=O)c2ccccc2)CC2CC1C2(C)C (some centres undefined)	Pf growth 96h 7.4µM
CC(Oc1ccccc1)C(=O)NNC(=O)c1ccccn1 (centres undefined)	Pf growth 96h inconclusive, HCV inh inconclusive, Pf growth 48h 9.3µM, HCMV antiviral inconclusive
C[C@@H]1CN([C@H](C)CO)C(=O)Cc2cc(NC(=O)Nc3ccccc3)ccc2O[C@@H]1CN(C)Cc1ccc2c(c1)OCO2	HCV inh 3.55µM (no result: Pf growth 96h, Pf growth 48h)
